These compounds were tested against MAP kinase-activated protein kinase 2 (Homo sapiens) (UniProt P49137). Conditions: at 1 µM.
Sequence of MAP kinase-activated protein kinase 2 (Homo sapiens) (P49137 whole entry, looked up): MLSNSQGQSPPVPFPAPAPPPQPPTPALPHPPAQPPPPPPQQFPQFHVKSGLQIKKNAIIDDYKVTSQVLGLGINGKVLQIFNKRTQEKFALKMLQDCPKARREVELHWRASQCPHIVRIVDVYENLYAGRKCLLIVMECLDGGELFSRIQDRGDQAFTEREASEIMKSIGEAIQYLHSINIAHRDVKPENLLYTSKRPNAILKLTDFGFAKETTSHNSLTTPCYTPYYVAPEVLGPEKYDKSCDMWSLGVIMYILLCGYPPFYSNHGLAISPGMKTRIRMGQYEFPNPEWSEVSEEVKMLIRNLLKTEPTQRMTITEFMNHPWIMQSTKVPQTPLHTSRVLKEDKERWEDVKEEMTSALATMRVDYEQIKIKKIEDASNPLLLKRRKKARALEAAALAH

Structure (SMILES)	inhibition [%]
COc1cc(Nc2ncc(-c3ccccc3)o2)cc(OC)c1OC	-0.59
COc1ccc(C2=C(N3CCc4ccccc43)C(=O)NC2=O)cc1	1.74
Cc1ccc(C(=O)NC(C)C)cc1-c1ccc(C(=O)NCC2CC2)cc1	-1.8
NC(=O)c1cc(-c2ccc(F)cc2)cc(-c2ccncc2)c1N	1.35
Clc1ccc(CNc2nccc(-c3cnn4ncccc34)n2)cc1	3.81
O=C1Nc2ccccc2/C1=C/Nc1ccc(-n2cncn2)cc1	2.54
Fc1ccc(-c2ncn(C3CCNCC3)c2-c2ccnc(Oc3ccc(F)c(F)c3)n2)cc1	0.66
CN(c1ccc(NC(=O)Nc2c(Cl)cccc2Cl)cc1)c1ccnc(Nc2cccc(CS(C)(=O)=O)c2)n1	1.08
NC(=O)Cc1ccccc1Oc1nccc(-c2c(-c3ccc(F)cc3)ncn2C2CCNCC2)n1	0.89
CN(C)CCOc1ccc(-c2cc(-c3ccc4c(c3)CCC4=NO)c(-c3ccncc3)o2)cc1	-1.61
CN(C)c1ccc2c(c1)/C(=C/Nc1ccc(S(N)(=O)=O)cc1)C(=O)N2	1.33
COc1cc(C)c(N(C)C(=O)CN(C)C)cc1Nc1nc(Nc2cccc(F)c2C(N)=O)c2cc[nH]c2n1	0.04
O=C(NCC1CC1)c1ccc(-c2cccc(C(=O)NC3CC3)c2)cc1	1.17
COc1cc(N2CCN(C(C)C)CC2)ccc1Nc1nc(Nc2ccc(F)cc2C(=O)NC[C@@H](O)CO)c2cc[nH]c2n1	2.39
NC(=O)c1ccc(Oc2nccc(-c3c(-c4ccc(F)cc4)ncn3C3CCNCC3)n2)cc1	1.79
COc1cc2ncn(-c3cc(OCCc4ccccc4)c(C(N)=O)s3)c2cc1OC	1.03
CCc1cccc(CC)c1/C=C/c1cncc(C(=O)NC)c1	0.99
COc1ccc2cc(-c3c(-c4ccncc4)nc(-c4ccc([S+](C)[O-])cc4C)n3C)ccc2c1 (configuration not stated)	-3.96

These compounds were tested against MAP kinase-activated protein kinase 3 (Homo sapiens) (UniProt Q16644). Conditions: at 0.1 µM.
Sequence of MAP kinase-activated protein kinase 3 (Homo sapiens) (Q16644 whole entry, looked up): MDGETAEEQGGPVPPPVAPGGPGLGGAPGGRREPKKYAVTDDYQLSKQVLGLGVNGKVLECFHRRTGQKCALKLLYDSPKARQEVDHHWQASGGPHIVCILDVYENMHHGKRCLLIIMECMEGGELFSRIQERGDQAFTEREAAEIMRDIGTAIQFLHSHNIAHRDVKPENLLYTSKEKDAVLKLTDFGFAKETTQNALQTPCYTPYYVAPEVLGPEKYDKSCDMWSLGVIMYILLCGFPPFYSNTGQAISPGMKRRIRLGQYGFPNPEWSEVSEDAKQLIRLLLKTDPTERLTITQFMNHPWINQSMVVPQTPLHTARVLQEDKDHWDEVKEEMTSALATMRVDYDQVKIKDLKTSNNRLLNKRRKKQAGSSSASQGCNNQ

Structure (SMILES)	inhibition [%]
O=C(Nc1n[nH]c2cc(-c3ccccc3)ccc12)C1CC1	5.91
Cc1ccc(C(=O)NC2CCC2)cc1-c1ccc(C(=O)NCC2CC2)cc1	5.84
O=C(Nc1n[nH]c2cc(-c3cc(F)ccc3F)ccc12)C1CC1	3.84
CNC(=O)c1cncc(/C=C/c2c(C)cccc2C)c1	0.6
O=C(Nc1n[nH]c2nc(-c3ccc(O)cc3)c(Br)cc12)C1CC1	4.49
NS(=O)(=O)c1ccc(N/N=C2\C(=O)Nc3ccc(-c4cnco4)cc32)cc1	-0.18
Fc1ccc(-c2ncn(CCCN3CCOCC3)c2-c2ccncc2)cc1	3.13
C[C@@H](Oc1cc(-n2cnc3ccc(OCC4CCN(C)CC4)cc32)sc1C(N)=O)c1ccccc1Cl	2.95
CCc1ccc(Oc2nccc(-c3c(-c4ccc(F)cc4)ncn3C3CCNCC3)n2)cc1	36.5
COc1cccc(/C=N/Nc2ncnc3c2cnn3-c2cccc(OC)c2)c1	2.37
COc1ccc2cc(-c3c(-c4ccncc4)nc(-c4ccc(S(C)(=O)=O)cc4C)n3C)ccc2c1	-1.15
CS(=O)(=O)CCNCc1ccc(-c2ccc3ncnc(Nc4ccc(OCc5ccccc5)c(Br)c4)c3c2)o1	3.07
Fc1ccc(-c2ncn(C3CCNCC3)c2-c2ccnc(Oc3ccc(Oc4ccccc4)cc3)n2)cc1	37.5
O=C1Nc2ccc(I)cc2C1=Cc1cc(Br)c(O)c(Br)c1	2.77
COc1cc(Nc2ncc3c(C)nc(-c4cccc(Oc5ccccc5)c4)n3n2)cc(OC)c1OC	8.12
CN1CCN(CCCNc2nc3ccc(Oc4ccc(NC(=O)Nc5cc(C(F)(F)F)ccc5F)cc4)cc3[nH]2)CC1	3.34
COc1cc(Nc2ncc(-c3ccccc3)o2)cc(OC)c1OC	-1.98

Structure (SMILES)	inhibition [%]
COc1ccc(C2=C(N3CCc4ccccc43)C(=O)NC2=O)cc1	4.85
Cc1ccc(C(=O)NC(C)C)cc1-c1ccc(C(=O)NCC2CC2)cc1	0.42
NC(=O)c1cc(-c2ccc(F)cc2)cc(-c2ccncc2)c1N	4.03
Clc1ccc(CNc2nccc(-c3cnn4ncccc34)n2)cc1	7.41
O=C1Nc2ccccc2/C1=C/Nc1ccc(-n2cncn2)cc1	3.98
Fc1ccc(-c2ncn(C3CCNCC3)c2-c2ccnc(Oc3ccc(F)c(F)c3)n2)cc1	18.5
CN(c1ccc(NC(=O)Nc2c(Cl)cccc2Cl)cc1)c1ccnc(Nc2cccc(CS(C)(=O)=O)c2)n1	0.42
NC(=O)Cc1ccccc1Oc1nccc(-c2c(-c3ccc(F)cc3)ncn2C2CCNCC2)n1	13.4
CN(C)CCOc1ccc(-c2cc(-c3ccc4c(c3)CCC4=NO)c(-c3ccncc3)o2)cc1	-1.27
CN(C)c1ccc2c(c1)/C(=C/Nc1ccc(S(N)(=O)=O)cc1)C(=O)N2	0.95
COc1cc(C)c(N(C)C(=O)CN(C)C)cc1Nc1nc(Nc2cccc(F)c2C(N)=O)c2cc[nH]c2n1	1.56
O=C(NCC1CC1)c1ccc(-c2cccc(C(=O)NC3CC3)c2)cc1	2
COc1cc(N2CCN(C(C)C)CC2)ccc1Nc1nc(Nc2ccc(F)cc2C(=O)NC[C@@H](O)CO)c2cc[nH]c2n1	4.35
NC(=O)c1ccc(Oc2nccc(-c3c(-c4ccc(F)cc4)ncn3C3CCNCC3)n2)cc1	17.6
COc1cc2ncn(-c3cc(OCCc4ccccc4)c(C(N)=O)s3)c2cc1OC	2.1
CCc1cccc(CC)c1/C=C/c1cncc(C(=O)NC)c1	4.47
COc1ccc2cc(-c3c(-c4ccncc4)nc(-c4ccc([S+](C)[O-])cc4C)n3C)ccc2c1 (configuration not stated)	-6.68

Reference: ChEMBL document CHEMBL1961873, “Compounds: GSK PKIS; Assays: Nanosyn kinase panel” (2012)
